PubChem BioAssay AID1851 (National Center for Advancing Translational Sciences (NCATS), 2009)
Values joined by “and” are separate entries in the source; they are usually repeats but may differ in a detail not shown here. Identical values can stand only once. The campaign covered roughly 16,000 compounds. About 5,100 (32%) were called active. Another 25% or so got no clear call; they are omitted. The call rests on the fitted dose curve; in most records, active means well fitted curve in the direction sought with a large enough effect; inconclusive means small, poorly fitted or top-dose-only effect, or effect the other way; inactive means no such curve, though single readings can be large or run the other way. The list shows a part of the results.

What follows are molecules tested against Cytochrome P450 3A4 (Homo sapiens) (UniProt P08684) (assay: Cytochrome panel assay with activity outcomes). Conditions: recombinant CYP, pro-luciferin dealkylation, luminescence, p450-cyp3a4; series mostly up to 57.1 µM; activity, negative = inhibition: at the top concentration.
On the % scale 0 is the no-effect control and ±100 the full control effect.

Cytochrome P450 3A4 (Homo sapiens), sequence (P08684 whole entry, looked up): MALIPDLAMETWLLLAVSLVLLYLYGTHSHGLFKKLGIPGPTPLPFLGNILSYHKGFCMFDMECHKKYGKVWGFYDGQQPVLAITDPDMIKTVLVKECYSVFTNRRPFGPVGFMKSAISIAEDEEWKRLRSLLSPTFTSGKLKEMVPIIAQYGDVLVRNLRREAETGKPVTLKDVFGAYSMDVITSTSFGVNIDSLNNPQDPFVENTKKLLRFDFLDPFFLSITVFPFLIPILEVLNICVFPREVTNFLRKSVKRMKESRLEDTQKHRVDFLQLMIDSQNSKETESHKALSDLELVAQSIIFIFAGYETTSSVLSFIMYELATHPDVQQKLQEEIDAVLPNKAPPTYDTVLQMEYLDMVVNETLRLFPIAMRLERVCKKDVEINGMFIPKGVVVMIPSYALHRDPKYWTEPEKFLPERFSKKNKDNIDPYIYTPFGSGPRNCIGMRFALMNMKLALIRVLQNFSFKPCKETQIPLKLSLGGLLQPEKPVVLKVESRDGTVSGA

Compound | AC50 | activity, negative = inhibition
COc1ccc(NC(=O)c2ncn[nH]2)cc1 | – | -23.5% (inactive)
N#Cc1c(-n2ccnc2)cccc1-n1ccnc1 | 2 µM (active) | –
C#CCSc1nncn1C(=O)/C=C/c1ccccc1 | – | -0.406% [at 2.29 µM] (inactive)
COc1ccccc1-c1nnc(SCc2nc3ccccc3s2)n1C | 17.8 µM (active) | –
O=C(O)[C@@H](O)Cc1ccccn1 | – | 15.2% [at 11.4 µM] (inactive)
O=C(O)c1cc(C(=O)C(=O)c2cc(C(=O)O)c(O)c3ccccc23)c2ccccc2c1O | – | -22.6% [at 11.4 µM] (inactive)
COCCN=C1Sc2nc3c(C)cccc3cc2CN1Cc1ccco1 | 14.1 µM (active) | –
Cc1cc2[nH]c(=O)c3ccccc3n2n1 | – | -11% (inactive)
COc1ccccc1/C=C/C(=O)c1c2c(c(C)[nH]c1=O)CCCC2 | 3.98 µM (active) | –
Cc1ccc(C(=O)CNc2nc3c(c(=O)[nH]c(=O)n3C)n2Cc2ccccc2)cc1 | 5.01 µM (active) | –
CCc1cc(C(=O)OC)c(NC(=O)CCCC(=O)O)s1 | – | -11.2% (inactive)
COc1ccc(/C=N/n2cnc3c([nH]c4ccc(Br)cc43)c2=O)cc1CN1CCOCC1 | 5.01 µM (active) | –
CC(=O)Nc1ccc(S(=O)(=O)NC2(C(F)(F)F)NC(=O)N(c3ccc(Cl)cc3)C2=O)cc1 (stereo not given) | – | 3.14% (inactive)
CC1CCC(C(=O)O)([C@H](Br)C(=O)O)CC1 (stereo not given in full) | – | -2.61% [at 11.4 µM] (inactive)
CC(C)OC(=O)C1=C2SCC(=O)N2C(N)=C(C#N)C1 | – | -16.2% [at 11.4 µM] (inactive)
CCN(CC)C(=O)c1sc2[nH]c(=S)n(-c3ccccc3)c(=O)c2c1C | – | -14.5% (inactive)
C[N+]1(C)CCc2cc3c(cc2[C@@H]1[C@@H]1C(=O)Oc2c1ccc1c2OCO1)OCO3 | 12.6 µM (active) and 15.8 µM (active) | –
Cn1c(SCC(=O)Nc2ccccc2)nc(O)cc1=O | 3.55 µM (active) | –
CC(C)(C)c1cc2c(O)c(c1)Cc1cc(C(C)(C)C)cc(c1O)Cc1cc(C(C)(C)C)cc(c1O)Cc1cc(C(C)(C)C)cc(c1O)Cc1cc(C(C)(C)C)cc(c1O)Cc1cc(C(C)(C)C)cc(c1O)Cc1cc(C(C)(C)C)cc(c1O)Cc1cc(C(C)(C)C)cc(c1O)C2 | – | -24.5% [at 11.4 µM] (inactive)
CCOc1ccc(CN(C(=O)c2oc3ccccc3c2C)C2CCS(=O)(=O)C2)cc1 (stereo not given) | 12.6 µM (active) | –
Cc1ccc(Cn2cccc(NC(=O)NCc3ccccc3)c2=O)cc1 | – | -19% (inactive)
Oc1ccc2ccccc2c1C=NCc1c(O)ccc2ccccc12 | – | -15.3% [at 11.4 µM] (inactive)
CCCCC[C@H](O)c1cccc(OCc2ccc3ccccc3n2)c1 | 12.6 µM (active) | –

Compound | AC50 | activity, negative = inhibition
N.N.O=C(O)C1(C(=O)O)CCC1.[Pt] | 39.8 µM (active) | –
CCOC(=O)C(C(=O)NCc1ccc(C)cc1)c1ncc(C(F)(F)F)cc1Cl (stereo not given) | 1.26 µM (active) | –
Cc1noc(NS(=O)(=O)c2ccc(NC(=O)CC34CC5CC(CC(Br)(C5)C3)C4)cc2)c1C | 6.31 µM (active) | –
Cc1cc(C)c2c(SCc3ccc(Cl)cc3Cl)nc(N)nc2n1 | – | 19.4% [at 11.4 µM] (inactive)
Cc1c(C)c2c(C)[nH]nc2oc1=O | – | 4.7% [at 11.4 µM] (inactive)
CCNCc1cc(OCC)c(OCC(=O)NCCc2ccccc2)cc1Cl | 0.447 µM (active) | –
CCc1cc2c(=O)c(-c3nc4ccccc4n3C)c(C)oc2c(CN(CC)CC)c1O | – | -26.8% (inactive)
Cc1ccc(C(=O)Nc2ccc3nccnc3c2)cc1 | 14.1 µM (active) | –
COc1ccc(/C=N/NC(N)=S)cc1OC(=O)c1cccc2ccccc12 | 2.24 µM (active) | –
O=c1c2ccccc2ncn1CCCSc1ccccc1 | – | -8.34% (inactive)
C#CCCCO/N=C1/C[C@@H](O)[C@@H](O)[C@@H]2[C@@H]3C(=O)N([C@@H](C)c4ccccc4)C(=O)[C@H]3CC[C@H]12 | 3.98 µM (active) | –
COCCNc1nc(SCc2ccccc2)nc2sc3c(c12)CCC3 | 12.6 µM (active) | –
CS(=O)(=O)Nc1cccc(-c2nc(NCc3cccs3)c3ccccc3n2)c1 | 3.16 µM (active) | –
COc1ccc(Nc2cc(C(=O)NCCCN3CCN(C)CC3)c3ccccc3n2)cc1 | – | -29.1% (inactive)
O=c1c(-c2cc(F)cc(F)c2)nc2cnc(N3CCOCC3)nc2n1-c1ccccc1 | – | -17.5% (inactive)
COc1ccccc1-c1cncnc1NCCc1cnc[nH]1 | 0.398 µM (active) | –
O=C1C2=C(NC(=S)NC2c2ccc(Cl)cc2)NC(c2ccc(Cl)cc2)N1c1ccc(Cl)cc1 (stereo not given) | 2.82 µM (active) | –
O=C(O)c1cccc(N2CCCC2=O)c1 | 8.91 µM (active) | –
FC(F)(F)c1ccccc1-c1nc(NC2CC2)c2ccccc2n1 | 3.16 µM (active) | –
CCCCN(C(=O)Nc1ccc(OCC)cc1)C1CCN(C(C)=O)CC1 | – | -4.5% (inactive)
CCOc1cccc(C2C(C(=O)c3ccc(C)o3)=C(O)C(=O)N2Cc2ccncc2)c1 (stereo not given) | 5.01 µM (active) | –
CC(=O)NCCNc1ncnc2ccc(-c3ccc4c(c3)OCO4)cc12 | 5.01 µM (active) | –
Cc1ccc(C(=O)NC(=S)Nc2cc(C(F)(F)F)ccc2Cl)cc1 | – | 0.666% (inactive)

Compound | AC50 | activity, negative = inhibition
c1ccc2c(-c3c[nH]c4ccccc34)c3ccccc3nc2c1 | 8.91 µM (active) | –
Nc1ccc(N=Nc2c(S(=O)(=O)O)cc3ccccc3c2S(=O)(=O)O)cc1 | – | 5.34% [at 11.4 µM] (inactive)
CCOC(=O)/C(C#N)=C1/C=CN(C)C=N1 | – | 27.7% (inactive)
Cc1nc(S(=O)(=O)N(C)c2ccccc2)c(C#N)c(C)c1Cl | – | -23.4% (inactive)
COc1ccc(N(C)C(=O)c2ccc3nc(-c4ccccc4)c(-c4ccccc4)nc3c2)cc1 | 7.94 µM (active) | –
COc1cccc(C(=O)Nc2cc(C(F)(F)F)ccc2Cl)c1 | 7.94 µM (active) | –
CC(=O)Nc1ccc(S(=O)(=O)N2CCC(N(C)CCC(C)C)CC2)cc1 | – | -19.6% (inactive)
C=C(C)C(=O)N1CC2(CC(c3cccc(NC(=O)c4ccccc4)c3)=NO2)C[C@@H]1C(N)=O (stereo not given in full) | – | 14.3% (inactive)
Cc1ccc2nc(NC(=O)CSCC(=O)OCC(=O)c3ccc(Br)cc3)sc2c1 | 10 µM (active) | –
O=C1Nc2ccccc2/C1=N/c1sc2c(c1C(=O)NCCc1ccccc1)CCCC2 | 7.08 µM (active) | –
COc1ccc(CNc2ncnc3ccc(-c4cccc(C#N)c4)cc23)c(OC)c1 | 1.58 µM (active) | –
O=C(Nc1nn[nH]n1)c1nc(-c2ccccc2)cc(=O)[nH]1 | – | -3.85% [at 11.4 µM] (inactive)
COC(=O)COc1ccsc1C(=O)OC | – | -5.82% (inactive)
O=C(O)c1cccc(C(=O)O)c1S(=O)Cc1ccccc1 (stereo not given) | – | -7.75% [at 11.4 µM] (inactive)
COCCNC(=O)c1sc2nc(-c3ccccc3)cn2c1C | – | -8.11% (inactive)
CC1CCCC(NC(=O)c2n[nH]c(=O)c3ccccc23)C1C (stereo not given) | 12.6 µM (active) | –
O=C(Nc1nccs1)c1sc2cc(Cl)ccc2c1Cl | 10 µM (active) | –
O=C(CCn1nc(-c2ccc(Cl)cc2)c2ccccc2c1=O)NCCN1CCOCC1 | 7.08 µM (active) | –
NCCCCCCCCCCN | inactive | –
Cc1ccc(C(C(=O)NCc2ccco2)N(C(=O)CNC(=O)c2cccs2)c2ccc(C)cc2)cc1 (stereo not given) | 1.12 µM (active) | –
CC1(C)CCCN(C(=O)N2c3ccccc3Sc3ccccc32)C1 | – | -13% [at 2.29 µM] (inactive)
CN(CCC(=O)O)S(=O)(=O)c1ccccc1 | – | -26.6% [at 11.4 µM] (inactive)
Cc1ccc(-n2c(=O)c3sccc3n(CC(=O)NCc3ccco3)c2=O)cc1F | – | -1.5% (inactive)

Compound | AC50 | activity, negative = inhibition
COc1cccc(-c2cncnc2NCc2ccc(OC)cc2OC)c1 | 0.501 µM (active) | –
Oc1ccc2ccccc2c1Cc1c(O)ccc2ccccc12 | – | -19% [at 11.4 µM] (inactive)
CCCCSc1nnc(-c2ccc(C)cc2)n1C | – | 9.47% (inactive)
CC(=O)c1c(O)cc(=O)n(-c2ccccc2)c1-c1cccc2ccccc12 | – | 5.76% (inactive)
S=c1nc(-c2ccccc2)oc2c1CCCC2 | – | -8.21% (inactive)
CC(=O)N1CC2(CC2)CC1c1ccccc1 (stereo not given) | – | -21.7% (inactive)
CCCCCSc1nnc(C)c(=O)[nH]1 | – | 1.88% (inactive)
COc1ncc2nc(-c3cn(C)c4ccccc34)c(=O)n(C)c2n1 | 5.01 µM (active) | –
COc1cc2ccccc2cc1C(=O)Nc1ccc(S(=O)(=O)Nc2cc(C)on2)cc1 | – | 6.01% [at 11.4 µM] (inactive)
COc1ccc(OC)c(-c2cc(C(=O)O)c3cc4ccccc4cc3n2)c1 | – | 6% [at 11.4 µM] (inactive)
COC(=O)c1ccc(C(=O)OC)c(NC(=O)CSCc2ccc(Br)cc2)c1 | 12.6 µM (active) | –
COc1ccc(O[C@H]2C=C[C@@H](c3ccccc3)O[C@H]2COC(=O)CC/C(C)=N\O[C@@H](C)c2cn([C@H](CO)Cc3ccccc3)nn2)cc1 | 3.98 µM (active) and 5.01 µM (active) | –
CCOC(=O)c1c(NC(=O)c2ccc(N3CCOCC3)c([N+](=O)[O-])c2)sc(C)c1C | – | -1.99% (inactive)
CCCC/C=C/C(NC(=O)C(C)(C)C)c1ccccc1 (stereo not given) | 25.1 µM (active) | –
CN(C)Cc1ccccc1-c1ccc2ncnc(NCc3ccccc3)c2c1 | 15.8 µM (active) | –
O=c1cnc2cnc(Oc3cccc(Cl)c3)nc2n1C[C@H]1CCCO1 | – | -20.3% (inactive)
CNC(=O)C(=O)NCCc1ccc(Cl)cc1 | – | -24.5% (inactive)
O=C(c1cnccn1)N1CCC2(CC1)CN(c1ccccc1)C2 | – | 21% (inactive)
CC(C)=NO[C@@H](C)c1cn([C@H](CO)Cc2ccccc2)nn1 | – | -28.8% [at 11.4 µM] (inactive) and -23.4% [at 11.4 µM] (inactive)
COc1cccc(OC)c1OCCNC[C@@H]1COc2ccccc2O1 | 2 µM (active) and 2.51 µM (active) | –
COc1ccccc1NC(=O)c1ccc(-n2cccn2)nc1 | – | 0.809% (inactive)
